Source: PubChem (The Scripps Research Institute Molecular Screening Center)
Only some compounds are listed: those with a hit (about 1.8% of all), similar ones and a draw of the others.
Fam108B inh – counter-screen for RBBP9 inhibitors: inhibitors of mouse Fam108B | 300,000 compounds, 0.33% hits | recombinant Fam108B, FP-Rh probe fluorescence polarization | inhibition, % at 9.51 µM;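 active = inhibition above the screen mean inhibition plus 3 SD, computed separately per campaign, cut at about 18% in these data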;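 also: inhibitors lower polarization as less probe binds the enzyme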
PME-1 primary – PME-1 (human) inhibition. recombinant PME-1, FP-Rh probe fluorescence polarization. 320,000 compounds, 0.53% hits. AID 2130. inhibition, % at 5.9 µM. Q9Y570;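 active = inhibition above the campaign mean of all compounds plus 3 SD, cut at about 26% in these data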;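 also: competitive labeling of PME-1 active site by serine hydrolase directed probe; 0% = PME-1 with DMSO and 100% = wells lacking PME-1 enzyme; inhibitors block probe labeling so polarization falls and inhibition rises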
LYPLA1 counter – blocks human lysophospholipase 1, a PME1 counter-screen | inhibition, % at 5.9 µM | 320,000 compounds, 0.16% hits | recombinant LYPLA1, FP-Rh probe fluorescence polarization | AID 2174 | O75608;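 active = inhibition above the mean of all tested compounds plus 3 SD, set per campaign, cut at about 14% in these data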;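 also: inhibitors block serine hydrolase probe labeling of LYPLA1 so polarization falls; 0% = enzyme with DMSO and 100% = wells lacking LYPLA1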
Target sequence (O75608 whole entry, looked up): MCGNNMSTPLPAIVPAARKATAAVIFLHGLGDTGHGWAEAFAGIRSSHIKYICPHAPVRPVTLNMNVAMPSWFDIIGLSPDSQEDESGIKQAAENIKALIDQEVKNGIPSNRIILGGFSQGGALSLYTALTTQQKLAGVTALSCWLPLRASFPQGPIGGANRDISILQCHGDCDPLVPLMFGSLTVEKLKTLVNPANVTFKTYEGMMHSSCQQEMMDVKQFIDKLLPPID
PAD4 inh – blocks human protein arginine deiminase 4. Q9UM07. 330,000 compounds, 0.41% hits. recombinant PAD4, RCA probe fluorescence polarization. inhibition, % at 6.36 µM;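 active = percent inhibition above a cutoff equal to the mean of all tested compounds plus 3 SD, cut at about 15% in these data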;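 also: 0% = PAD4 with RCA probe and DMSO and 100% = probe without PAD4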
LYPLA2 inh – counter-screen for PME1 inhibitors: inhibitors of human LYPLA2 | recombinant LYPLA2, FP-Rh probe fluorescence polarization | inhibition, % at 5.9 µM | 320,000 compounds, 0.38% hits | O95372;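 active = inhibition above the screen-wide mean plus 3 SD, limit set per campaign, cut at about 26% in these data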;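 also: 0% = LYPLA2 with DMSO and 100% = wells lacking LYPLA2 enzyme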
Target sequence (O95372 whole entry, looked up): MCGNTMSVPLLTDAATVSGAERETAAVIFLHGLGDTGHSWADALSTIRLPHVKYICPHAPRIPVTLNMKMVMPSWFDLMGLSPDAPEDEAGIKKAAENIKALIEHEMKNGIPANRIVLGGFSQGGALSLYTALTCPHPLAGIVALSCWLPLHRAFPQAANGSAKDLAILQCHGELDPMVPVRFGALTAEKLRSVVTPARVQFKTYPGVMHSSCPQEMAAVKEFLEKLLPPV
GSTO1 inh – blocks human GSTO1 in RBBP9 counter-screen; 300,000 compounds, 1.1% hits; AID 1974; inhibition, % at 5.96 µM; P78417; recombinant GSTO1, activity-based probe fluorescence polarization;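 active = inhibition above the campaign mean inhibition plus 3 SD, cut at about 35% in these data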;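 also: 0% = GSTO1-1 with DMSO and 100% = wells lacking GSTO1-1 enzyme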
Target sequence (P78417 whole entry, looked up): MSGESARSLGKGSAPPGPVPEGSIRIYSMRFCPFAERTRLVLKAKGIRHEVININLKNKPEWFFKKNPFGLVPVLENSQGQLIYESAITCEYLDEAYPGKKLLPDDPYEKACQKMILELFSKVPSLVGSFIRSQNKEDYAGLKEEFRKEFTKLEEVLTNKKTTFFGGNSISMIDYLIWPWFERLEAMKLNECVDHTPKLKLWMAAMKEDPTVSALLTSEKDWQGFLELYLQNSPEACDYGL
Fam108b confirm – confirmation of mouse Fam108b serine hydrolase inhibitors; shares compounds with Fam108B inh; recombinant Fam108b, FP-Rh probe fluorescence polarization; inhibition, % at 9.51 µM; 930 compounds, 44% hits; AID 1978;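 active = inhibition above a limit from the primary screen, the mean over all compounds plus 3 SD, cut at about 19% in these data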;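 also: 0% = median of active Fam108b wells and 100% = catalytically dead S170A mutant; inhibitors free the probe so polarization falls as inhibition rises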
Fam108b ABPP HTS – inhibits mouse Fam108b in gel-based ABPP; shares compounds with Fam108B inh; 260 compounds, 44% hits; inhibition, % at 20 µM; recombinant Fam108b, fluorophosphonate probe; in the data active = inhibition above about 40%
The depositor's hits bear a star.

Results for O=[N+]([O-])c1ccccc1/C=C/C=N/Nc1ccc(S(=O)(=O)Nc2ccc(Cl)cc2)cc1[N+](=O)[O-] ?
Fam108B inh: 59.6*; PME-1 primary: 39.7*; LYPLA1 counter: -9.6; PAD4 inh: -2.1; LYPLA2 inh: 11.8; GSTO1 inh: 1.4; Fam108b confirm: 12.0

Results for CCOc1ccc2[nH]c(C(=O)N/N=C/c3cc(OC)c(OC)c(OC)c3)cc2c1 ?
Fam108B inh: 28.5*; PME-1 primary: 15.7; LYPLA1 counter: -8.8; PAD4 inh: -5.3; LYPLA2 inh: -9.4; GSTO1 inh: 2.3; Fam108b confirm: -5.9

Results for O=C(c1ccc(S(=O)(=O)Cc2ccccc2F)c([N+](=O)[O-])c1)N1CCCCCC1 ?
Fam108B inh: 2.5; PME-1 primary: 5.9; LYPLA1 counter: -3.6; PAD4 inh: 4.4; LYPLA2 inh: -1.7; GSTO1 inh: 3.7

How did Cc1cc(C)c2nc(NC(=O)CN3C(=O)NC4(CCCC4)C3=O)sc2c1 do in these assays?
Fam108B inh: -5.4; PME-1 primary: -0.5; LYPLA1 counter: -2.8; PAD4 inh: 5.8; LYPLA2 inh: -6.0; GSTO1 inh: 9.8

How did O=C(O)C1=C[C@H](c2csc3ccccc23)C[C@H](OCc2ccc(CO)cc2)O1 do in these assays?
Fam108B inh: 31.5*; PME-1 primary: -3.3; LYPLA1 counter: 3.6; PAD4 inh: -2.4; LYPLA2 inh: 4.7; GSTO1 inh: 1.0; Fam108b confirm: -5.3

What do the screens show for `O=C(O)CCCNC(=O)CCCNC(=O)C(c1ccccc1)c1ccccc1`?
Fam108B inh: -0.7; PME-1 primary: 2.8; LYPLA1 counter: 0.4; PAD4 inh: 0.1; LYPLA2 inh: 1.5; GSTO1 inh: 2.1

What do the screens show for `COc1ccc2c3c(cccc13)OC2=O`?
Fam108B inh: 0.9; PME-1 primary: -2.8; LYPLA1 counter: 0.4; PAD4 inh: 0.5; LYPLA2 inh: 11.3; GSTO1 inh: 5.9

Results for COc1cc(OC)cc(-c2nnc(Nc3nc4c(F)cccc4s3)o2)c1 ?
Fam108B inh: 18.9*; PME-1 primary: 61.0*; LYPLA1 counter: 2.6; PAD4 inh: -6.1; LYPLA2 inh: 2.4; GSTO1 inh: 17.4; Fam108b confirm: 13.1

What do the screens show for `Cc1cccc(C)c1OCC(=O)N(Cc1ccc(Cl)cc1)C1CCS(=O)(=O)C1` (stereo not drawn)?
Fam108B inh: 2.8; PME-1 primary: 4.9; LYPLA1 counter: -0.3; PAD4 inh: 2.1; LYPLA2 inh: -9.5; GSTO1 inh: 0.3

Results for COc1ccc(O)c(-c2cc(-c3cccc(Br)c3)n[nH]2)c1 ?
Fam108B inh: 18.3*; PME-1 primary: 42.2*; LYPLA1 counter: 1.2; PAD4 inh: -7.2; LYPLA2 inh: -1.0; GSTO1 inh: -14.8; Fam108b confirm: -3.0

What do the screens show for `O=C(C1CCC(=O)N(C2CCCC2)C1)N1CCN(Cc2cccc(F)c2)CC1` (stereo not drawn)?
Fam108B inh: 0.2; PME-1 primary: -6.7; LYPLA1 counter: 3.8; PAD4 inh: -3.1; LYPLA2 inh: 3.9; GSTO1 inh: 3.1

How did Cc1ccc2[nH]cc(C(=O)CN3CCN(C)CC3)c2c1 do in these assays?
Fam108B inh: -0.5; PME-1 primary: -10.8; LYPLA1 counter: -1.9; PAD4 inh: -3.4; LYPLA2 inh: -0.5; GSTO1 inh: 17.6

Results for O=C(c1cc2ncc(Br)cn2n1)N1CCN(C(=O)c2ccco2)CC1 ?
Fam108B inh: 19.2*; PME-1 primary: 1.0; LYPLA1 counter: -3.2; PAD4 inh: -0.8; LYPLA2 inh: -0.9; GSTO1 inh: 4.6; Fam108b confirm: -6.9

How did O=C(NN1C(=O)/C(=C/C=C/c2ccco2)SC1=S)c1ccccc1O do in these assays?
Fam108B inh: 44.4*; PME-1 primary: -33.4; LYPLA1 counter: -13.0; PAD4 inh: -26.6; LYPLA2 inh: -13.7; GSTO1 inh: -15.8; Fam108b confirm: 24.9*

Results for Cc1cc(CSc2ccccc2)ccc1NC(=O)c1ccc(Cl)c([N+](=O)[O-])c1 ?
Fam108B inh: 25.5*; PME-1 primary: -2.3; LYPLA1 counter: 4.6; PAD4 inh: -3.3; LYPLA2 inh: 12.8; GSTO1 inh: 4.0; Fam108b confirm: 62.6*; Fam108b ABPP HTS: 20.0

How did CCOc1cc(-c2nc(-c3ccccc3)c(-c3cc([N+](=O)[O-])ccc3C)[nH]2)ccc1O do in these assays?
Fam108B inh: 21.2*; PME-1 primary: 10.9; LYPLA1 counter: -7.3; PAD4 inh: -7.1; LYPLA2 inh: 6.4; GSTO1 inh: -1.3; Fam108b confirm: 7.5

Results for COc1ccc(-c2csc(NC(=O)c3ccccc3NS(=O)(=O)c3ccc(C)cc3)n2)cc1 ?
Fam108B inh: 35.8*; PME-1 primary: 20.8; LYPLA1 counter: -5.6; PAD4 inh: -5.9; LYPLA2 inh: 13.0; GSTO1 inh: -22.1; Fam108b confirm: 11.9

How did COc1ccc(CNC(=O)c2ccc3nccnc3c2)cc1 do in these assays?
Fam108B inh: 19.0*; PME-1 primary: -0.6; LYPLA1 counter: 4.5; PAD4 inh: -0.6; LYPLA2 inh: 8.5; GSTO1 inh: 6.0; Fam108b confirm: 5.1

What do the screens show for `CCN(CC)c1ccc(/C=N/NC(=O)c2c[nH]c3ccccc23)cc1`?
Fam108B inh: 22.6*; PME-1 primary: 20.4; LYPLA1 counter: 2.4; PAD4 inh: -5.3; LYPLA2 inh: 0.4; GSTO1 inh: -5.7; Fam108b confirm: -2.5

What do the screens show for `O=C(Nc1cccc(-c2csc(Nc3ccccc3)n2)c1)c1cc([N+](=O)[O-])cc(C(F)(F)F)c1`?
Fam108B inh: 37.1*; PME-1 primary: 31.5*; LYPLA1 counter: -16.0; PAD4 inh: 0.8; LYPLA2 inh: -5.2; GSTO1 inh: -4.7; Fam108b confirm: 21.1*

What do the screens show for `Cc1ccc(S(=O)(=O)c2nnn3c2nc(N2CCOCC2)c2ccccc23)cc1C`?
Fam108B inh: -1.4; PME-1 primary: 5.3; LYPLA1 counter: -2.3; PAD4 inh: 0.8; LYPLA2 inh: -5.4; GSTO1 inh: -9.2

How did CN(C)c1ccc(N2C(=O)CSC2=S)cc1 do in these assays?
Fam108B inh: -9.3; PME-1 primary: -25.4; LYPLA1 counter: -19.0; PAD4 inh: -36.6; LYPLA2 inh: -26.1; GSTO1 inh: -65.0

Results for Oc1c(Br)cc(Br)cc1/C=N/NC(=S)N[C@H]1CC2C=CC1C2 (stereo partly drawn) ?
Fam108B inh: 18.4*; PME-1 primary: 25.6; LYPLA1 counter: -0.6; PAD4 inh: -2.5; LYPLA2 inh: 15.1; GSTO1 inh: -11.1; Fam108b confirm: 8.3

What do the screens show for `CCC1Sc2ccc(S(=O)(=O)CCC(=O)Nc3cccc(Br)c3)cc2NC1=O` (stereo not drawn)?
Fam108B inh: 0.9; PME-1 primary: 3.8; LYPLA1 counter: -9.5; PAD4 inh: 1.2; LYPLA2 inh: 0.9; GSTO1 inh: -4.8
